Among all 300,000 compounds or so, about 37,000 (12%) were called active. This excerpt belongs to a sample that is enriched for actives. Values without a mark were called inactive. Cut-off read from the data, not from the text of the source: active = max response mostly above about 13% (no sharp cut-off); inactive = mostly below about 14%.

The nature of this test: Cycloheximide Counterscreen for Small Molecule Inhibitors of Shiga Toxin. Note: read at 38.3 µM for the half of the compounds with a filed dose; 0% is about no effect. The following applies: cell reporter, cycloheximide protein synthesis inhibition counterscreen; stronger effect = higher value.
For `COC(=O)c1ccccc1NC(=O)C1(S(=O)(=O)c2ccc(Cl)cc2)CC1`, the max response was -5.97%.
Regarding `CCC(CC)COC(=O)C1=C(C)NC(=O)NC1c1ccc([N+](=O)[O-])cc1` (stereo not drawn), the max response is -4.34%.
For `COc1cc(C(=O)OCc2ccc([N+](=O)[O-])cc2)cc(OC)c1OC` the value was -1.24%; for `Cc1ccc(CS(=O)(=O)c2ncc(Cl)c(C(=O)Nc3nnc(C)s3)n2)cc1`, 66% (active).
For `CCCn1c(NC(=O)C23CC4CC(CC(O)(C4)C2)C3)nc2ccccc21` the value was -2.34%; for `Cc1nn(C)cc1C(=O)Nc1ccccc1Br`, 9.35%.
For `COc1ccc(OC)c(CCNC(=O)CCn2ccc3cc(S(=O)(=O)N4CCCC4)ccc32)c1` the value was -1.39%; for `Cc1ccc(NC(=O)CSc2nn3c(=O)c(C)nnc3s2)cc1Cl`, 8.05%; for `O=C(NC(=O)c1ccccc1)Nc1ccccc1O`, 38.7% (active).
As to `Cc1[nH]c2ccccc2c1SCC(=O)Nc1nccs1`, the max response was 29.5% (active).
For `Cc1cc(C)c2nc(SCCC#N)nc(C)c2c1` the value was 1.85%; for `COc1ccc(-n2c(SCC(=O)NCc3ccco3)nnc2-c2c[nH]c3ccccc23)cc1`, 1.31%; for `Cc1ccc(NC(=O)CN2C(=O)NC(C)(c3ccc(Cl)cc3)C2=O)c(Br)c1` (stereo not drawn), -5.49%.
For `CCN1CCN(C(=O)Cn2nc(C)n3c(cc4c(OC)cccc43)c2=O)CC1` the value was 1.35%; for `O=C(Cc1ccc(Cl)cc1)NC(=S)Nc1ccccc1O`, 0.61%.
For `CC(C)C(O)C1CCN(Cc2nc(Cc3ccccc3Cl)no2)CC1` (stereo not drawn) the value was -3.2%.
As to `COc1cccc(-n2cc(C(=O)O)c3ccccc3c2=O)c1`, the max response was -2.23%.
Turning to `CC1CCN(C(=O)c2ccc3c(=O)n4c(nc3c2)CCCCC4)CC1`, the max response was 14.9%.
For `COc1ccc(/C=C2\SC(=S)N(CCC(=O)Nc3cccc(C(=O)O)c3)C2=O)cc1OC` the value was 1.51%; for `COc1ccc(Cc2cc(-c3ccc(F)cc3)n[nH]c2=O)cc1`, 16.2% (active).
For `COC(=O)c1cccc(N(C(=O)CNC(=O)c2cccs2)C(C(=O)NCC2CCCO2)c2ccc(OC)c(OC)c2)c1` (stereo not drawn) the value was -3.34%; for `O=[N+]([O-])c1ccccc1/C=C/CN1CCCC(CO)C1` (stereo not drawn), -1.17%.
For `CCC(C)(C)c1ccc(Oc2ccc(NC(=O)COC(=O)C3=COCCO3)cc2)cc1` the value was 5.65%; for `O=C(COc1ccc2oc3c(c2c1)CCCC3)Nc1ccccn1`, 28.6% (active); for `Clc1ccc(C[n+]2cc(-c3ccc(Cl)cc3)n3c2CCC3)cc1`, 1.82%.
Turning to `O=S(=O)(/N=C(/Nc1ccccn1)c1ccccc1)c1ccc(Cl)cc1`, the max response was 15.2% (active).
In the case of `Cc1csc(NC(=O)Nc2ccccc2[N+](=O)[O-])n1`, the max response is 40.4% (active).
For `CC1CN/C(=C\C(=O)c2ccc(Br)cc2)C(=O)N1` (stereo not drawn) the value was 106% (active); for `Cc1ccc(OCCCCN2CCCCC2)c(Br)c1`, 10.9%; for `COc1ccc(NC(=S)N2N=CCC2c2ccccc2)cc1` (stereo not drawn), 36.2% (active).
Turning to `O=C1Nc2cc(Cl)c(Cl)cc2N(O)N1c1cc(Cl)cc(Cl)c1`, the max response is -2.32%.
For `Cc1ccc(C(=O)OC(C)CN2CCOCC2)cc1` (stereo not drawn) the value was 16.8%; for `Oc1c(Cl)cc(Cl)cc1/C=N/c1ncn[nH]1`, -3.31%.
For `CCOC(=O)N1CCN(Cc2nc3cc(NC(=O)CC)ccc3n2CC)CC1` the value was -2.89%; for `Cc1ccc(SCCSc2ncccn2)cc1`, 44.5% (active).
For `CCCCNC(=O)CSc1nnc(-c2ccco2)n1C` the value was 1.17%; for `CN(C(=O)COC(=O)CNC(=O)C12CC3CC(CC(C3)C1)C2)c1ccccc1`, 1.16%; for `O=C(Nc1ccc2c(c1)CCC2)c1cccc(S(=O)(=O)Nc2ccccc2Cl)c1`, 8.91%.
On to `CC12CN(NC(=O)c3ccc(Cl)cc3)C3(C#N)CC1CCC23C` (stereo not drawn), for which the max response was -3.78%.
For `CC1CCN(C2=NC(=O)/C(=C/c3cn[nH]c3-c3ccccc3)S2)CC1` the value was 20.1%; for `Cc1ccc(SCC(=O)Nc2ccc3c(c2)OCCO3)cc1`, 73.6% (active).
For `O=S(=O)(c1ccc(Br)cc1)n1ccc2ccccc21` the value was -2.94%; for `Cc1ccc(NS(=O)(=O)c2ccc3c(c2)oc(=O)n3C)c(C)c1`, 0.896%; for `Cc1cc(C(=O)NC2CC(C)(C)Cc3c2cnn3-c2ccccc2)n[nH]1` (stereo not drawn), 3.28%.
For `Cc1ccc(-c2ccnc3[nH]n(-c4ccccc4)c(=O)c23)cc1` the value was 4.53%; for `COc1ccc(-c2nc(CS(=O)(=O)CC(=O)NCc3cccc(Br)c3)c(C)o2)cc1`, 6.41%; for `Cc1cnc(NC(=O)CSc2nnc(C)s2)s1`, 20.1%.
As for `CC(C)C(NC(=O)c1ccc(Cl)cc1)C(=O)O` (stereo not drawn), the max response is -2.96%.
For `O=S(=O)(Nc1ccc(OC(F)(F)F)cc1)c1cccc2nonc12` the value was -2.47%; for `CCc1ccc(OC(C)C(=O)Nc2ccc(S(=O)(=O)Nc3cc(C)on3)cc2)cc1` (stereo not drawn), -1.86%; for `O=C(N/N=C/c1ccccn1)c1cccc(NC(=O)c2ccc(Cl)cc2)c1`, 13%.
For `COCCCNC(NC(=O)c1ccc(C)cc1)C(Cl)(Cl)Cl` (stereo not drawn) the value was 0.737%; for `Cc1nn(CCCC(=O)NCc2ccccc2Cl)c(=O)c2nccn12`, -3.04%; for `CN(Cc1ccco1)S(=O)(=O)c1nnc(NC(=O)c2ccccc2)s1`, 26%.
For `O=C(c1cccs1)N1CCC(c2nc3ccccc3s2)CC1` the value was -1.42%.
Regarding `Cc1ccc(O)c(CNc2nc3ccccc3n2C)c1`, the max response is 35% (active).
For `CCOP(=O)(OCC)C(Nc1cccc(C)c1)c1ccc(F)cc1` (stereo not drawn) the value was -1.31%; for `NS(=O)(=O)c1ccc(CCNC(=O)c2ccc([N+](=O)[O-])cc2[N+](=O)[O-])cc1`, -3.47%; for `Cc1cccc(NS(=O)(=O)c2ccc([N+](=O)[O-])cc2)n1`, -1.49%.
For `O=C(NCCc1c[nH]c2ccccc12)C1CCN(Cc2ccc(Br)cc2)CC1` the value was -1.22%; for `CC(=O)N1CC[n+]2c(-c3ccc([N+](=O)[O-])cc3)csc21`, 6.33%.
For `CCCCOc1ccc(-c2nnc(-c3ccco3)o2)cc1` the value was 28.1% (active); for `COc1ccc(N2CCN(C(=O)CCSCc3ccccc3F)CC2)cc1`, 7.14%; for `Cc1ccc(C(=O)Nc2sc(Cc3ccc4c(c3)OCO4)c(C)c2C(N)=O)cc1`, -4.2%.
`O=C(Nc1ccccc1C(=O)N1CCCCCC1)c1ccccc1Cl`: the max response is -3.34%.
For `Cc1nn(C(C)(C)C)c(OC(=O)CC(C)C)c1S(=O)(=O)c1ccccc1` the value was 9.13%; for `CCOC(=O)c1c(CC(C)C)csc1/N=C/C1=C(O)CCCC1=O`, -1.4%.
For `Cc1c(C=O)c2ccccc2n1CCOc1ccccc1` the value was 11.4%.
For `Cc1nnnn1/C(=C\c1ccccc1)C(=O)OCC(=O)N1CC2(C)CC1CC(C)(C)C2` (stereo not drawn) the value was -5.53%; for `CCOc1ccc(NC(=O)NNC(=O)c2ccc(Cl)cc2Cl)cc1`, -2.33%; for `Cc1ccc(C)c(S(=O)(=O)Nc2cccc(-n3cnnn3)c2)c1`, -4.16%.
`COc1cccc(OCc2cc(C(=O)N3CCN(C(=O)c4ccco4)CC3)no2)c1`: the max response was 44.9% (active).
For `COc1ccccc1Nc1ncnc2c1oc1ccccc12` the value was 22.8% (active).
`C=CCN(C(=O)Cn1ncc2c1-c1cc(C)ccc1OC2)c1ccccc1`: the max response was -3.22%.
For `COc1ccc(NC(=O)CCC(=O)Nc2nnc(C3CCCCC3)s2)cc1` the value was -3.75%; for `CCOc1ccc(-c2ccc(SCC(=O)N3CCOCC3)nn2)cc1`, 23.3%; for `C=CCOc1ccccc1/C=N/NC(=O)Cc1ccccc1`, 9.84%.
For `CCCCn1c(=S)[nH]c2cc(S(=O)(=O)N3CCCCC3)ccc21` the value was -3.25%; for `COC(=O)c1ccc(C(NC(=O)OCc2ccccc2)/C(F)=C/[C@@H](C)C(=O)O)cc1` (stereo partly drawn), 6.37%.
With `CCN1CCN(c2ccc(S(=O)(=O)N3CCCCC3)cc2NC(=O)Cc2c(Cl)cccc2Cl)CC1`, the max response was 44.2% (active).
For `CCOc1cccc(NC(=O)Cn2nc(-c3ccc4c(c3)OCCO4)ccc2=O)c1` the value was -1.26%.
For `COc1ccc(N2C(=O)CN=C2Nc2cccc(C)c2C)cc1OC` the value was 1.91%.
On to `CCOC(=O)c1sc(NC(=O)CSc2nc(O)c(Cc3ccccc3)c(=O)[nH]2)nc1C`, for which the max response was 39.7% (active).
For `Cc1ccc(NC(=O)CSc2nnc(CNC(=O)c3ccccc3F)o2)cc1Cl` the value was 7.13%.
For `COC(=O)CSc1nc2c(c(C3CC=CCC3)c1C#N)CCC2` (stereo not drawn) the value was -1.01%.
For the compound `O=C(CNC(=O)c1ccccc1)Oc1ccc([N+](=O)[O-])cc1`, the max response is 0.695%.
For `N#Cc1c(-c2ccccc2)cc(-c2ccccc2)nc1SCC(=O)O` the value was -2.46%; for `COc1ccc(CN2CCCC(C(=O)N3CCCCC3)C2)cc1` (stereo not drawn), -1.73%; for `COCc1c(C(=O)N/N=C\c2cccnc2)nnn1-c1nonc1N`, -4.36%.
For `CN(C)C(=O)c1ccc2c(c1)C1C3CCC(C3)C1C(c1ccccc1)N2` (stereo not drawn) the value was -4.56%; for `O=C(Nc1sc2c(c1-c1nc3ccccc3[nH]1)CCCC2)C1CC1`, 16.7%.
For `CCC(Cc1ccccc1)NC(=O)C1CCCCC1` (stereo not drawn) the value was 5.22%.
Turning to `O=C(CN1C(=O)COc2ccccc21)NCCN1CCc2ccccc2C1`, the max response is 4.27%.

For the origin of these results see PubChem BioAssay AID2314 (National Center for Advancing Translational Sciences (NCATS), 2010).
